The values below come from paper PMC5540273 (PLoS ONE, 2017).

For one assay, the system named is GRK1. The conditions noted are these: concentration: 1 μM, replicates: in singlicate; n = 1.
For the next assay, the system named is T1, GRK2.
T1 construct: gene ADRBK1
The conditions noted are these: concentration: 1 μM, replicates: in singlicate; n = 1.

The next assay has as its system T2, GRK3.
T2 construct: gene ADRBK2
Particulars: concentration: 1 μM, replicates: in singlicate; n = 1.

In a further assay the test system is GRK4. The conditions noted are these: concentration: 1 μM, replicates: in singlicate; n = 1.
The test system of another assay is GRK7. The conditions noted are these: concentration: 1 μM, replicates: in singlicate; n = 1.
A further assay concerns GSK3A. The conditions noted are these: concentration: 1 μM, replicates: in singlicate; n = 1.
For a further assay, the system named is GSK3B. The conditions noted are these: n = 1.
The next assay has as its system T3, HASPIN.
T3 construct: gene GSG2
Particulars: concentration: 1 μM, replicates: in singlicate; n = 1.

The test system of a further assay is HCK. The conditions noted are these: concentration: 1 μM, replicates: in singlicate; n = 1.
For a further assay, the system named is HIPK1. The conditions noted are these: concentration: 1 μM, replicates: in singlicate; n = 1.
The next assay concerns HIPK2. Particulars: concentration: 1 μM, replicates: in singlicate; n = 1.
The test system of a further assay is HIPK3. The conditions noted are these: concentration: 1 μM, replicates: in singlicate; n = 1.
A further assay concerns HIPK4. The conditions noted are these: concentration: 1 μM, replicates: in singlicate; n = 1.
In a further assay the test system is HPK1. The conditions noted are these: concentration: 1 μM, replicates: in singlicate; n = 1.
For the next assay, the system named is HUNK. Particulars: concentration: 1 μM, replicates: in singlicate; n = 1.
A further assay deals with ICK. Particulars: concentration: 1 μM, replicates: in singlicate; n = 1.
Another assay concerns IGF1R. The conditions noted are these: concentration: 1 μM, replicates: in singlicate; n = 1.
The subject of another assay is T4, IKK-alpha.
T4 construct: gene CHUK
Particulars: concentration: 1 μM, replicates: in singlicate; n = 1.

Another assay concerns T5, IKK-beta.
T5 construct: gene IKBKB
The conditions noted are these: concentration: 1 μM, replicates: in singlicate; n = 1.

Another assay relates to T6, IKK-epsilon.
T6 construct: gene IKBKE
The conditions noted are these: concentration: 1 μM, replicates: in singlicate; n = 1.

Where [1] appears, read: concentration: 1 μM, replicates: in singlicate.

The structures appear in SMILES notation. Where two headings read alike, the source gives them in different places.
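Also: KINOMEscan kinase panel screen.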

With `Clc1ccc(-c2cc(-c3c[nH]nc3-c3ccccn3)ccn2)cc1` [GW681251], the “%Inh” value worked out at 43% with GRK1; 0% with GRK2; 11% in the assay with GRK3; 0% with GRK4; 0% in the assay with GRK7; 7% in the assay with GSK3A. Moreover, the “%Inh” value was determined as 32% in the assay with GSK3B (setting [1]); 0% with HASPIN; 0% in the assay with HCK; 7% with HIPK1; 0% in the assay with HIPK2; 19% in the assay on HIPK3. Moreover, the “%Inh” value is reported as 0% with HIPK4; 24% in the assay with HPK1; 6% in the assay with HUNK; 0% in the assay with ICK; 4% with IGF1R; 0% in the assay with IKK-alpha. The entries for the “%Inh” value in the assay with IKK-beta and in the assay on IKK-epsilon were 28% and 3%, respectively.
As to `Nc1nc(-c2ccc3c(N)n[nH]c3c2)cc(N2CCC[C@@H](C(=O)Nc3ccccc3)C2)n1.O=C(O)C(F)(F)F.O=C(O)C(F)(F)F` [GSK2288359], the “%Inh” value was found to be 0% with GRK1; 0% in the assay with GRK2; 0% in the assay with GRK3; 27% with GRK4; 0% in the assay on GRK7; 20% in the assay with GSK3A. The “%Inh” value turned out to be 14% in the assay with GSK3B (setting [1]); 0% in the assay with HASPIN; 0% in the assay on HCK; 0% in the assay on HIPK1; 0% with HIPK2; 6% in the assay on HIPK3. In addition, the “%Inh” value with HIPK4 worked out at 1%; in the assay with HPK1, 32%; in the assay on HUNK, 0%; in the assay with ICK it was 12%; in the assay with IGF1R, 100%; in the assay with IKK-alpha it was 0%. The “%Inh” value in the assay with IKK-beta amounted to 0%; in the assay with IKK-epsilon, 29%.
As to `Cl.Fc1ccccc1COc1ccc(Nc2ncnc3ccc(-c4nnc(C(F)(F)F)o4)cc23)cc1Cl` [GW424170], the “%Inh” value with GRK1 amounted to 0%; in the assay with GRK2, 0%; with GRK3, 0%; with GRK4, 0%; in the assay on GRK7, 0%; with GSK3A, 17%. Moreover, the “%Inh” value amounted to 0% with GSK3B (setting [1]); 0% with HASPIN; 0% with HCK; 1% in the assay with HIPK1; 0% in the assay on HIPK2; 0% with HIPK3. Also, the “%Inh” value in the assay on HIPK4 is recorded as 0%; with HPK1, 20%; in the assay on HUNK, 3%; in the assay on ICK it was 0%; with IGF1R it was 11%; in the assay with IKK-alpha, 0%. The “%Inh” value with IKK-beta and with IKK-epsilon was 0% in each case.
As for `Fc1cccc(COc2ccc(Nc3ncnc4sc(-c5ccc[nH]5)cc34)cc2Cl)c1` [GW707818], the “%Inh” value in the assay with GRK1 was 0%; with GRK2, 0%; in the assay with GRK3 it was 0%; in the assay on GRK4, 0%; in the assay with GRK7, 0%; in the assay with GSK3A, 22%. Moreover, the “%Inh” value in the assay with GSK3B (setting [1]) stood at 3%; in the assay with HASPIN, 0%; with HCK it was 0%; in the assay on HIPK1 it was 0%; in the assay with HIPK2, 0%; with HIPK3, 1%. Further, the “%Inh” value in the assay on HIPK4 amounted to 0%; in the assay on HPK1, 39%; in the assay on HUNK, 10%; in the assay with ICK it was 0%; with IGF1R, 0%; with IKK-alpha, 0%. In addition, the “%Inh” value in the assay with IKK-beta and in the assay on IKK-epsilon was 0% throughout.
Regarding `Fc1cccc(COc2ccc(Nc3ncnc4nn5ccccc5c34)cc2Cl)c1` [GW689066], the “%Inh” value was 0% in the assay on GRK1; 0% in the assay with GRK2; 30% in the assay on GRK3; 0% in the assay on GRK4; 0% in the assay with GRK7; 0% in the assay with GSK3A. Moreover, the “%Inh” value in the assay on GSK3B (setting [1]) turned out to be 0%; in the assay with HASPIN, 63%; in the assay on HCK it was 0%; with HIPK1 it was 0%; in the assay on HIPK2, 0%; with HIPK3 it was 0%. Besides, the “%Inh” value is listed as 0% with HIPK4; 22% with HPK1; 28% with HUNK; 0% in the assay with ICK; 0% in the assay with IGF1R; 11% in the assay with IKK-alpha. Further, the “%Inh” value with IKK-beta and with IKK-epsilon was 0% in each case.
With `NC(=O)c1sc(-n2cnc3ccccc32)cc1OCc1ccccc1F` [GSK1024306], the “%Inh” value was determined as 0% with GRK1; 0% with GRK2; 21% with GRK3; 7% in the assay with GRK4; 0% in the assay on GRK7; 7% in the assay on GSK3A. Moreover, the “%Inh” value was found to be 0% with GSK3B (setting [1]); 49% in the assay on HASPIN; 0% in the assay on HCK; 0% in the assay with HIPK1; 44% with HIPK2; 0% in the assay with HIPK3. Also, the “%Inh” value in the assay with HIPK4 is given as 24%; in the assay on HPK1, 51%; with HUNK, 0%; in the assay with ICK, 0%; with IGF1R, 0%; with IKK-alpha, 0%. In addition, the “%Inh” value in the assay on IKK-beta is reported as 2%; with IKK-epsilon it was 0%.
Consider `COc1ccc(-c2oc3ncnc(N)c3c2-c2ccc(OC)cc2)cc1` [SB-589132], for which the “%Inh” value was determined as 0% with GRK1; 0% in the assay on GRK2; 70% in the assay on GRK3; 9% in the assay on GRK4; 0% in the assay with GRK7; 15% in the assay with GSK3A. Moreover, the “%Inh” value with GSK3B (setting [1]) was 0%; in the assay on HASPIN, 64%; in the assay with HCK, 14%; in the assay on HIPK1, 0%; in the assay with HIPK2, 25%; with HIPK3, 3%. Besides, the “%Inh” value in the assay with HIPK4 was 0%; in the assay on HPK1, 40%; in the assay with HUNK it was 8%; in the assay on ICK it was 0%; in the assay on IGF1R, 0%; with IKK-alpha, 49%. In addition, the results for the “%Inh” value in the assay with IKK-beta and with IKK-epsilon were 4% and 6%, respectively.
For `Fc1cccc(COc2ccc(Nc3ncnc4cc[nH]c34)cc2Cl)c1`, the “%Inh” value in the assay with GRK1 came out at 22%; in the assay on GRK2, 20%; in the assay on GRK3, 3%; in the assay on GRK4 it was 35%; in the assay on GRK7, 23%; in the assay with GSK3A, 12%. Moreover, the “%Inh” value amounted to 8% with GSK3B (setting [1]); 0% with HASPIN; 24% in the assay on HCK; 27% in the assay on HIPK1; 27% in the assay with HIPK2; 40% with HIPK3. The “%Inh” value is 9% in the assay with HIPK4; 0% with HPK1; 8% with HUNK; 5% in the assay on ICK; 5% with IGF1R; 5% in the assay with IKK-alpha. For the same compound, the “%Inh” value stood at 23% with IKK-beta and 39% with IKK-epsilon.
Regarding `CN1CCC(n2cnc(-c3ccc(F)cc3)c2-c2ccnc(NC3CCNCC3)n2)CC1` [SB-229482], the “%Inh” value with GRK1 is 11%; with GRK2, 33%; with GRK3, 1%; in the assay with GRK4, 26%; in the assay with GRK7 it was 29%; with GSK3A, 0%. Moreover, the “%Inh” value turned out to be 17% with GSK3B (setting [1]); 16% with HASPIN; 3% in the assay with HCK; 32% with HIPK1; 45% in the assay on HIPK2; 0% in the assay on HIPK3. For the same compound, the “%Inh” value in the assay on HIPK4 was found to be 0%; in the assay with HPK1 it was 27%; in the assay with HUNK it was 0%; with ICK it was 45%; with IGF1R, 0%; in the assay on IKK-alpha, 0%. For the same compound, the “%Inh” value in the assay on IKK-beta and in the assay with IKK-epsilon was 0% throughout.
Take `CC(=O)Nc1n[nH]c2ncc(-c3ccccc3)cc12` [SB-548492]: the “%Inh” value amounted to 26% in the assay on GRK1; 0% in the assay with GRK2; 0% in the assay with GRK3; 18% in the assay with GRK4; 31% in the assay on GRK7; 78% in the assay with GSK3A. The “%Inh” value is reported as 50% in the assay with GSK3B (1 µM); 42% with HASPIN; 9% with HCK; 45% in the assay with HIPK1; 48% in the assay with HIPK2; 34% in the assay with HIPK3. In addition, the “%Inh” value in the assay on HIPK4 came out at 7%; in the assay with HPK1, 23%; in the assay on HUNK, 24%; in the assay with ICK it was 28%; with IGF1R, 10%; in the assay with IKK-alpha, 0%. For the same compound, the “%Inh” value in the assay on IKK-beta is listed as 22%; with IKK-epsilon, 0%.
With `COc1ccc(NC(=O)c2ccc(-c3cc(-c4nnc(C)o4)ccc3C)cc2)cc1` [GW595885], the “%Inh” value with GRK1 is recorded as 0%; in the assay with GRK2, 0%; with GRK3 it was 99.2%; in the assay with GRK4, 22%; with GRK7, 0%; with GSK3A, 32%. The “%Inh” value with GSK3B (setting [1]) worked out at 0%; with HASPIN, 21%; in the assay with HCK, 0%; in the assay with HIPK1 it was 0%; in the assay on HIPK2 it was 0%; with HIPK3, 10%. Moreover, the “%Inh” value with HIPK4 was 0%; in the assay with HPK1, 24%; in the assay with HUNK, 3%; in the assay with ICK, 4%; in the assay on IGF1R it was 0%; with IKK-alpha, 25%. The entries for the “%Inh” value with IKK-beta and in the assay with IKK-epsilon were 24% and 0%, respectively.
